According to PubChem BioAssay (Tox21):
Inconclusive results are not listed. Calls of active or inactive are those of the source. The call rests on the fitted dose curve.

assay: qHTS assay for small molecule disruptors of the mitochondrial membrane potential - cell viability (AID 720634); settings: HepG2 viability, ATP luminescence (CellTiter-Glo), 1 h; series mostly up to 83.2 µM;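 further: human HepG2 liver cancer cells; nearly all actives have a fitted effect of over 20% in size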
Excerpt: U.S. Tox21 Program National Center for Advancing Translational Sciences [NCATS] NIH Chemical Genomics Center [NCGC] U.S. Environmental Protection Agency [EPA] National Institutes of Environmental Health Sciences [NIEHS] National Toxicology Program [NTP] U.S. Food and Drug Administration [FDA] Tox21 Assay Overview: Mitochondrial membrane potential (MMP), one of the parameters for mitochondrial function, is generated by mitochondrial electron transport chain that creates an electrochemical gradient by a series of redox reactions. This gradient drives the synthesis of ATP, a crucial molecule for various cellular processes. Measuring MMP in living cells is commonly used to assess the effect of chemicals on mitochondrial function; decreases in MMP can be detected using lipophilic cationic fluorescent dyes. […] The dye accumulates in the mitochondria of healthy cells as aggregates, with red fluorescence. The mitochondrial potential decreases and the dye could not accumulate in the mitochondria and remains in the cytoplasm in monomers, with green fluorescence. In addition to the mitochondrial potential assay, these cells were also used to test the cytotoxicity by determining the cell viability in the culture based on the quantitation of ATP present. The cytotoxicity was measured in the same assay well of MMP assay.
Tox21 Assay Protocol Summary: 2,000 HepG2 cells in 5 uL/well were dispensed into black, clear-bottom 1536-well plates using a Multidrop Combi (Thermo Scientific) dispenser. The assay plates were incubated for an overnight at 37 C to allow cells to attach to the wells, followed by the transfer of 23 nL compound or DMSO vehicle by a pin tool (Kalypsys). The plates were incubated for 1 hr at 37 C and 5% CO2, followed by the addition of 5 uL of 2X m-MPI dye into each well using Flying Reagent Dispenser (Aurora Discovery) and then CellTiter-Glo reagent was added at 4 uL/well and incubated 30 min at room temperature. Then luminescence intensity was quantified on a ViewLux CCD-based plate reader.

With O=C(O)c1cccc(Oc2ccccc2)c1 as the molecule, how does the outcome read?
The outcome was “inactive”.

With CC(C)C(O)C(C)(C)CO (stereo not given) as the molecule, how does the outcome read?
The outcome was “inactive”.

Which outcome does the source give for COC(CC(C)CCCC(C)(C)O)OC (stereo not given) here?
The outcome was “inactive”.

Which outcome does the source give for C=C(C)c1ccccc1 here?
The outcome was “inactive”.

Which outcome does the source give for CCc1ccc(C)cc1 here?
The outcome was “inactive”.

For COc1ccc(-c2cc(=S)ss2)cc1, which outcome is on record?
The outcome was “inactive”.

For CSSc1ccoc1C, which outcome is on record?
The outcome was “inactive”.

With CNCc1ccc(NC(=O)c2c[nH]c3c2C(=O)CCC3)cc1 as the molecule, how does the outcome read?
Its outcome is “inactive”.

With CSCC[C@H](NC(=O)[C@H](Cc1c[nH]c2ccccc12)NC(=O)CCNC(=O)OC(C)(C)C)C(=O)N[C@@H](CC(=O)O)C(=O)N[C@@H](Cc1ccccc1)C(N)=O as the molecule, how does the outcome read?
Its outcome is “inactive”.

With CNS(=O)(=O)c1cc(C(=O)N2CCC(CCN3C4CCC3CC(n3c(C)nc5ccccc53)C4)(c3cccc(F)c3)CC2)c(Cl)cc1F (stereo not given) as the molecule, how does the outcome read?
Its outcome is “inactive”.

With CCSC(=O)N(CC)CC as the molecule, how does the outcome read?
The outcome was “inactive”.

With CC[C@@H](CO)NCCN[C@@H](CC)CO as the molecule, how does the outcome read?
The outcome was “inactive”.

Which outcome does the source give for Nc1ccc(S(=O)(=O)NCc2ccccc2)cc1 here?
The outcome was “inactive”.

Which outcome does the source give for CCC(=O)OCc1ccc(OC)cc1 here?
Its outcome is “inactive”.

Which outcome does the source give for CC(C)CC(O)CC(C)C here?
The outcome was “inactive”.

Which outcome does the source give for O=C(CCS)OCC(COC(=O)CCS)(COC(=O)CCS)COC(=O)CCS here?
Its outcome is “inactive”.

Which outcome does the source give for Nc1cccc2c(N)cccc12 here?
The outcome was “inactive”.

With CC(C)(C)NCC(O)COc1cccc2c1C[C@H](O)[C@H](O)C2 (stereo not given in full) as the molecule, how does the outcome read?
The outcome was “inactive”.

For CC(C)COC(=O)COc1cc(Cl)c(Cl)cc1Cl, which outcome is on record?
The outcome was “inactive”.

With O=C1OC(=O)c2c(Br)c(Br)c(Br)c(Br)c21 as the molecule, how does the outcome read?
Its outcome is “inactive”.

For CC(C)c1ccc(C(=O)N=C(N)N)cc1S(C)(=O)=O, which outcome is on record?
Its outcome is “inactive”.

For CC(=O)N[C@@H](Cc1ccc(O)cc1)C(=O)O, which outcome is on record?
The outcome was “inactive”.

With CC(=O)OCC(=O)[C@@]1(OC(C)=O)[C@@H](C)C[C@H]2[C@@H]3C[C@H](F)C4=CC(=O)C=C[C@]4(C)[C@@]3(F)[C@@H](O)C[C@@]21C as the molecule, how does the outcome read?
Its outcome is “inactive”.

With CCN(CC)CCOC(=O)C(c1ccccc1)c1ccccc1 as the molecule, how does the outcome read?
The outcome was “inactive”.

For Nc1ccn([C@H]2CS[C@@H](CO)O2)c(=O)n1, which outcome is on record?
The outcome was “inactive”.

With CC(C)Cc1ccc(CC(=O)O)cc1 as the molecule, how does the outcome read?
Its outcome is “inactive”.

Which outcome does the source give for CC(C)(O)c1coc(S(=O)(=O)NC(=O)Nc2c3c(cc4c2CCC4)CCC3)c1 here?
The outcome was “inactive”.

Which outcome does the source give for C=CC(=O)NC(C)C here?
The outcome was “inactive”.

Which outcome does the source give for CC(C)N(C)C here?
The outcome was “inactive”.

Which outcome does the source give for O=C(O)CO here?
Its outcome is “inactive”.

For O=C1[C@@H]2[C@H]3CC[C@H](C3)[C@@H]2C(=O)N1CCCCN1CCN(c2ncccn2)CC1, which outcome is on record?
Its outcome is “inactive”.

With C1=CCC2CC=CC2C1 (stereo not given) as the molecule, how does the outcome read?
The outcome was “inactive”.

With CCN(CC)c1cccc(O)c1 as the molecule, how does the outcome read?
The outcome was “inactive”.

For CCCCCCCC(=O)OCCCCCC, which outcome is on record?
Its outcome is “inactive”.

For Cc1cccc2sc(N)nc12, which outcome is on record?
Its outcome is “inactive”.

For COc1ccc(C2C(=O)c3ccccc3C2=O)cc1, which outcome is on record?
Its outcome is “inactive”.

Which outcome does the source give for CC1=C2[C@@H]([C@H](C)CC[C@H]2/C=C(\C)C(=O)O)[C@H](O)C1 here?
Its outcome is “inactive”.

With CCCCCCCCCCCCCCN(C)C as the molecule, how does the outcome read?
The outcome was “inactive”.

Which outcome does the source give for CCCOC(=O)c1c(Cl)c(Cl)c(Cl)c(Cl)c1C(=O)OCCC here?
Its outcome is “inactive”.

With CCN(CC)CCOc1ccccc1C(=O)CCc1ccccc1 as the molecule, how does the outcome read?
Its outcome is “inactive”.
